tim10-1 inh = growth inhibitors of tim10-1 mutant yeast. inhibition, % at 20 µM. AID 463190. S. cerevisiae tim10-1 ts strain growth, BacTiter-Glo, 24 h. 2.2% of 330,000 active;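 active = inhibition of at least 40%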;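 also: mutant grown at 25 °C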
tim23-1 inh = tim23-1 yeast growth inhibition. S. cerevisiae tim23-1 growth, BacTiter-Glo luminescence, 24 h. inhibition, % at 20 µM. 1.3% of 330,000 active. AID 463212;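 active = growth inhibition of the mutant yeast at or above 50%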;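 also: temperature-sensitive mutant grown at 25 °C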
TIM10 inh = growth inhibitors of TIM10 yeast strain; inhibition, % at 10 µM; 1.4% of 330,000 active; S. cerevisiae TIM10 strain growth, BacTiter-Glo luminescence, 24 h;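 active = inhibition of 40% or more at the single tested concentration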;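 also: wild-type TIM10 isogenic control strain grown at permissive 25 °C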
PfHsp90 yeast 2 = inhibits growth of yeast expressing Plasmodium falciparum Hsp90; S. cerevisiae expressing PfHsp90, BacTiter-Glo ATP, 48 h; yeast lacking PDR1 and PDR3 efflux regulators; inhibition, % at 9.4 µM; 0.32% of 310,000 active; AID 504621;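 active = every replicate shows inhibition above about 80%, whatever the replicate mean, limit read from the data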
SKKanGAS inh = SKKanGAS growth inhibition. inhibition, % at 7.5 µM. S. pyogenes SKKanGAS, kanamycin growth, BacTiter-Glo, 6 h. 1.3% of 300,000 active;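 active = mean replicate score, as percent of positive control median, at least 50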;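 also: strain carries kanamycin resistance gene driven by streptokinase promoter and grows in 40 µg/ml kanamycin; loss of luminescence reflects streptokinase promoter inhibition or plain growth inhibition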
Calb FLC = C. albicans growth modulation with fluconazole. C. albicans CaCi-2 (fluconazole-resistant clinical isolate) + fluconazole, Alamar Blue growth, 48 h. growth inhibition, % (test concentration not listed). 0.57% of 300,000 active. AID 1979;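 active = growth inhibition above about 58% in most replicates, limit read from the data, passing the limit was not always enough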;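 also: all wells also contain fluconazole at 8 µg/ml as a sub-toxic cotreatment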
Of the large screens only hits and unclear results are named; the others gave an inactive call; ! = not active in a repeat. An excerpt weighted towards active compounds, which were near 4.7% of everything screened.

Cc1ccc2c(c1)c(C)c(C)n2CC(O)Cn1nc(C)c(Br)c1C (stereo unspecified)	SKKanGAS inh 58.8
Cc1cccc(OCC(=O)NNC(=O)c2ccc3nc[nH]c3c2)c1	none (no result: SKKanGAS inh, Calb FLC)
COc1ccc(NC(=O)CSc2nccn2Cc2ccco2)cc1	none
O=C(N/N=C/c1sc2ccccc2c1O)c1cccc2ccccc12	PfHsp90 yeast 2 104, SKKanGAS inh 91, Calb FLC 88 (no result: tim10-1 inh, tim23-1 inh, TIM10 inh)
CCOCCCNC(=S)N1CCN(c2nc(-c3ccccc3)cs2)CC1	none
O=C(CCCc1c[nH]c2ccccc12)N[C@@H](Cc1c[nH]c2ccccc12)C(=O)O	none
O=C(CCc1ccccc1)NNC(=S)NC(=O)c1ccc(Cl)cc1	SKKanGAS inh 61, Calb FLC 80 (no result: PfHsp90 yeast 2)
Cc1[nH]n(-c2ccccc2)c(=O)c1/C=N/NC(=O)c1ccc(O)cc1O	SKKanGAS inh 102
O=C(Nc1ccccc1)Nc1cc(Cl)cc(Cl)c1	SKKanGAS inh 84
CCOc1ccc(N=C2NC(=O)S/C2=C\c2ccc(Cl)cc2)cc1	none
O=C1/C(=C/c2c[nH]c3ccccc23)CCC/C1=C\c1c[nH]c2ccccc12	SKKanGAS inh 59
c1ccc(-c2nnc(-c3ccccn3)c(-c3ccccn3)n2)nc1	none (no result: PfHsp90 yeast 2)
O=C(c1ccc(Cl)c(Cl)c1)N1CCC(=O)N(C(COCc2ccc(Cl)cc2)Cc2ccccc2)CC1 (stereo unspecified)	SKKanGAS inh 51
O=[N+]([O-])c1ccc(O)c(/C=N/Nc2ncnc3c2cnn3-c2ccccc2)c1	SKKanGAS inh 88
COc1c(CC=C(C)C)cc(C2CC(=O)c3c(O)cc(O)cc3O2)cc1CC=C(C)C (stereo unspecified)	SKKanGAS inh 100.9
O=C(NC(Cc1ccccc1)C(=O)O)/C(=C\c1ccccc1)NC(=O)c1ccc(Br)o1 (stereo unspecified)	none
COc1ccccc1C(CNC(=O)C(CCSC)NS(=O)(=O)c1ccccc1F)N1CCCC1 (stereo unspecified)	none
O=C(O)CNC(=O)c1ccccc1NC(=O)c1ccco1	none (no result: PfHsp90 yeast 2, SKKanGAS inh, Calb FLC)
Cc1ccc(Cn2c(C(CO)Nc3nc(-c4ccc(F)cc4)cs3)nc3ccccc32)cc1 (stereo unspecified)	SKKanGAS inh 80.4
Cc1cccc(OCC(=O)O/N=C(\N)Cc2ccc([N+](=O)[O-])cc2)c1	none
NC1=NC[C@H](Cc2ccccc2)N1CCCCC1CCCCC1	Calb FLC 105
COc1cc([C@H]2c3c(cc(OC)c(O)c3OC)C[C@@H](CO)[C@@H]2CO[C@@H]2O[C@H](CO)[C@@H](O)[C@H](O)[C@H]2O)cc(OC)c1O	none (no result: SKKanGAS inh, Calb FLC)
O=C(NC(CO)Cc1ccc([N+](=O)[O-])cc1)C(Cl)Cl (stereo unspecified)	SKKanGAS inh 96.8
O=C1COc2ccc(C(=O)COC(=O)c3cc(S(=O)(=O)NCc4ccccc4)ccc3O)cc2N1	none
O=C(Nc1ccccc1)Nc1cc(OCC(F)(F)F)cc(OCC(F)(F)F)c1	SKKanGAS inh 52 (no result: tim10-1 inh, tim23-1 inh, TIM10 inh)
CCCc1nnc(NC(=O)CSc2nc3ccccc3[nH]2)s1	none
CCCn1c(=O)c(C(=O)N/N=C/c2ccc(F)cc2)c(O)c2ccccc21	SKKanGAS inh 103
CN1CCN(c2ccccc2NC(=O)c2sc3ccccc3c2Cl)CC1	none
COc1ccc(C(=O)N/N=C/c2sc3ccccc3c2O)cc1	PfHsp90 yeast 2 100 (no result: tim10-1 inh, tim23-1 inh, TIM10 inh)
Nc1ncc(Br)cc1S(=O)(=O)Nc1cc(C(F)(F)F)cc(C(F)(F)F)c1	SKKanGAS inh 64.4, Calb FLC inconclusive
O=C(O)CCCN1C(=O)/C(=C\C(Cl)=C\c2ccccc2)SC1=S	SKKanGAS inh 65.4 (no result: tim10-1 inh, tim23-1 inh, TIM10 inh)
CCOC(=O)c1c(NC(=O)CN2C(=O)C(=O)N(C(C)C)C2=O)sc(C)c1CC	none (no result: SKKanGAS inh, Calb FLC)
NC1CCN(c2c(F)cc3c(=O)c(C(=O)O)cn(C4CC4)c3c2Cl)C1 (stereo unspecified)	SKKanGAS inh 73.9
Oc1c(Br)cc(Br)cc1/C=N/Nc1ccc(Cl)nn1	SKKanGAS inh 84.3, Calb FLC 83.1 (no result: tim10-1 inh, tim23-1 inh, TIM10 inh)
O=C1C(Nc2ccccc2)=C(N2CCCCC2)C(=O)c2ccccc21	none
Cn1c(Sc2ccccc2Cl)c(C=O)c2ccccc21	SKKanGAS inh 57
CCN(C(=O)CSc1nnc(SC(C)C)s1)C1CCS(=O)(=O)C1 (stereo unspecified)	none (no result: SKKanGAS inh, Calb FLC)
NC(=O)N/N=C/c1ccc(-c2cccc(C(F)(F)F)c2)o1	none
CCOc1ccc(N(C)c2ccc(/C=C3/SC(=S)NC3=O)cc2)cc1	SKKanGAS inh 64.8
Oc1ccc2ccccc2c1/C=N/c1nc2c(s1)CCCC2	none
Cc1ccc2c(c1)C(=O)CC1(CCC(C(C)(C)C)CC1)O2 (stereo unspecified)	SKKanGAS inh 68
Cc1cc(C)c(NS(=O)(=O)c2cccc3cccnc23)c(C)c1	Calb FLC 73
COc1ccc2ncc(S(=O)(=O)c3ccccc3)c(N3CCN(c4ccccc4)CC3)c2c1	SKKanGAS inh 66.8
O=C(CCS(=O)(=O)c1cccc2nsnc12)N1CCN(Cc2ccc3c(c2)OCO3)CC1	none
Cc1cc(Br)ccc1NC(=O)CNC(=O)CNc1cccc([N+](=O)[O-])c1	none (no result: SKKanGAS inh, Calb FLC)
O=S(=O)(c1ccc(F)cc1)c1nc(-c2ccccc2)oc1N1CCOCC1	SKKanGAS inh 54.1
C=C(C)CSc1[nH]c(=O)cc(C)c1C#N	Calb FLC 86.3
CC1(C)S[C@@H]2[C@H](NC(=O)Cc3ccccc3)C(=O)N2[C@H]1C(=O)O	SKKanGAS inh 100.5!
Cc1ccc(C=Nc2ccccc2C#N)s1	none
COc1cccc(/C=N/Nc2nc3ccccc3[nH]2)c1O	SKKanGAS inh 79
O=C(CCc1nnc2ccc(N3CCC4(CC3)OCCO4)nn12)NCc1ccc(F)cc1	none
CSCSC1=C(C#N)C(c2ccc(Cl)cc2)C(C(C)=O)=C(C)N1 (stereo unspecified)	none (no result: PfHsp90 yeast 2, SKKanGAS inh, Calb FLC)
COc1ccc(/C=C/C(=O)NC(=S)NCC2CCCO2)cc1 (stereo unspecified)	none
COC(=O)c1cccc(NC(=S)Nc2ccccc2Cl)c1	none
O=C(OCc1nnc(-c2cccs2)o1)C1=NN(c2ccccc2)C(=O)CC1	none (no result: SKKanGAS inh, Calb FLC)
O=C(Nc1nnc(S(=O)(=O)N2CCOCC2)s1)c1ccccc1F	none
CCN(CC)Cc1cc(Nc2c3ccccc3nc3c4ccccc4n(C)c23)cc(CN(CC)CC)c1O	none (no result: tim10-1 inh, tim23-1 inh, TIM10 inh, SKKanGAS inh, Calb FLC)
CCCCOC(=O)Nc1nc2ccccc2s1	none
O=C(NC(CO)C(O)c1ccc([N+](=O)[O-])cc1)C(Cl)Cl (stereo unspecified)	SKKanGAS inh 103.6 (no result: Calb FLC)
CCOc1ccc(-n2c(O)c(/C=N/NC(=O)C3COc4ccccc4O3)c3ccccc3c2=O)cc1 (stereo unspecified)	SKKanGAS inh 73
COc1c(N2CCN(C(=S)NC3CC4CCC3C4)C(C)C2)c(F)cc2c(=O)c(C(=O)O)cn(C3CC3)c12 (stereo unspecified)	SKKanGAS inh 101.5
CCCCCCn1c(=O)c(C(=O)N/N=C/c2cccc(F)c2)c(O)c2ccccc21	SKKanGAS inh 63
Cc1cc(C)n(CCNC(=O)c2ccc3c(c2)OCO3)n1	none
COc1ccc(C(=O)O/N=C2\C(=O)N(C)c3ccccc32)cc1	PfHsp90 yeast 2 105.3
Cc1cccc(CNC(=O)c2ccccc2NC(=O)C2=CSCCO2)c1	none
Cc1ccc(C(=O)C2=C(O)C(=O)N(Cc3ccco3)C2c2cccc(Cl)c2)o1 (stereo unspecified)	none (no result: PfHsp90 yeast 2)
COc1ccc(N2CCN(CC(=O)Nc3ccc(C)c(C)c3)CC2)cc1	none

Assay outcomes as filed in PubChem BioAssay.
